{
  "source": "PubChem BioAssay",
  "note": "Values without a mark were called inactive.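 Rule for the calls: active = inhibition of the reporter signal at or above 50%; inactive = inhibition below 50%.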",
  "data": [
    {"assay": "TLR3 IRF3 reporter activation blockers – cell-based, poly I:C stimulus, luciferase, 10K MLSCN set, primary screen (AID 602277)", "conditions": "HEK293-TLR3 RL24 IRF3 luciferase reporter, at 10 µM, active compounds read high", "units": {"inhibition": "%"}, "values": [
      {"compound": "O=C(CSc1nc2ccccc2c(=O)n1Cc1ccco1)NCc1ccccc1", "inhibition": 9.86},
      {"compound": "O=C(NC1CCCC1)C(NS(=O)(=O)c1cccc2nsnc12)c1ccccc1", "note": "(stereo unspecified)", "inhibition": 17.3},
      {"compound": "CCOC(=O)c1sc(NC(=O)CSc2ncn(-c3ccccc3)n2)nc1C", "inhibition": 13},
      {"compound": "COC(=O)Nc1ccc(S(=O)(=O)N2CCCCCC2)cc1", "inhibition": 19.7},
      {"compound": "Cc1cc(C)n2nc(SCC(=O)N(C)Cc3ccccc3)nc2n1", "inhibition": -9.42},
      {"compound": "O=C(CSc1nnc(Cc2ccccc2)n1-c1cccc(Cl)c1)N1CCOCC1", "inhibition": 9.14}
    ]}
  ]
}
